What all share (test): DAPPL (digital affinity profiling via proximity ligation, sequencing); 10 mM Tris-HCl pH 7.5, 50 mM NaCl, 1 mM DTT, 4% glycerol, room temperature, 30 min; GST-TFs on glutathione beads, 16-mer random dsDNA library, 0.1% formaldehyde crosslink after washing; high values mean tight binding
For one experiment, the target named is T1, FLI1 (Homo sapiens, UniProt Q01543 1-452).
T1 sequence: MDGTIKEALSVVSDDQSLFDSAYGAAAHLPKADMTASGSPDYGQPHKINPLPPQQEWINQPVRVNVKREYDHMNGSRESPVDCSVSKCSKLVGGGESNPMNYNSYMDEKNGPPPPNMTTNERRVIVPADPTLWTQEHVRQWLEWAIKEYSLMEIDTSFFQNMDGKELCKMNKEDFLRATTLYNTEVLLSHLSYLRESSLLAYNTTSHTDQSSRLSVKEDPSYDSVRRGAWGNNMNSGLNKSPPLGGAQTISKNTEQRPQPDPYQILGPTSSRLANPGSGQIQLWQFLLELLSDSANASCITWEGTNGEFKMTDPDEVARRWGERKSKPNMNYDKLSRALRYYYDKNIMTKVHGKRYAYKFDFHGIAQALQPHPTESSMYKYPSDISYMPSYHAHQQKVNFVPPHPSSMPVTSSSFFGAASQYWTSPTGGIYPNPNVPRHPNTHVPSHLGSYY
The note with it: protein: recombinant; tags: N-terminal GST; dsDNA, one strand shown. In outline: (§1)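 Pools were built from human transcription factors expressed in yeast as GST fusions, captured on glutathione beads and DNA-barcoded, along with a tag-only sample. Incubation with 200 nmole of a 16-mer random double-stranded DNA library lasted 30 min at room temperature in Tris/NaCl/DTT/glycerol buffer, and was followed by washing, 0.1% formaldehyde crosslinking, proximity ligation, PCR amplification and Illumina NextSeq500 sequencing. Binding signal is the quotient of each hexamer's read frequency for a factor and its frequency for the tag-only sample.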

In the next experiment the target is T2, ELK1 (Homo sapiens, UniProt P19419 1-428).
T2 sequence: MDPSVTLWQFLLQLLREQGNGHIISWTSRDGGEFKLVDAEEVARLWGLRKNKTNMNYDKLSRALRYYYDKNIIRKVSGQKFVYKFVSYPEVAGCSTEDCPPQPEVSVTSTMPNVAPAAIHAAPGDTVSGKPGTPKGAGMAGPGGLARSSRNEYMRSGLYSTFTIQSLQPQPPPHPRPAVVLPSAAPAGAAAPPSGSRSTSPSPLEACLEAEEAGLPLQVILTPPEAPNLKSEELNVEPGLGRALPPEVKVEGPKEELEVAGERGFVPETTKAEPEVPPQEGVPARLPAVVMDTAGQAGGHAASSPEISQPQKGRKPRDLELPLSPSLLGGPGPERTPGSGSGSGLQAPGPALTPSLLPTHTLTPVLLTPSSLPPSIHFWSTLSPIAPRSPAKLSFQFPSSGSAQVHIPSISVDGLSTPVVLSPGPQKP
The note with it: protein: recombinant; tags: N-terminal GST; dsDNA, one strand shown. In outline: as §1

The target of a further experiment is T3, GABPA (Homo sapiens, UniProt Q06546 1-454).
T3 sequence: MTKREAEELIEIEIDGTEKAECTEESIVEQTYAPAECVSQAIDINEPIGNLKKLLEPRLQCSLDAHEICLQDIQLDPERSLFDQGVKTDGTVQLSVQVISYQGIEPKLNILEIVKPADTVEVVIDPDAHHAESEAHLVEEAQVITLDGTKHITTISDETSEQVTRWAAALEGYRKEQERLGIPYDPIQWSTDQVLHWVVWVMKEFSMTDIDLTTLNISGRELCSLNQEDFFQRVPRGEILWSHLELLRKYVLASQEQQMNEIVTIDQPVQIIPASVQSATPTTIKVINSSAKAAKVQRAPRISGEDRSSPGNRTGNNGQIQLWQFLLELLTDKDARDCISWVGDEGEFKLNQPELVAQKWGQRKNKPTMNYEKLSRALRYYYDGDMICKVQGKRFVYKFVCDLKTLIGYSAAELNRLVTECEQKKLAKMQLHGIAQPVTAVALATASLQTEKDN
The note with it: protein: recombinant; tags: N-terminal GST; dsDNA, one strand shown. In outline: as §1

The target of a further experiment is T4, ERG (Homo sapiens, UniProt P11308 1-479).
T4 sequence: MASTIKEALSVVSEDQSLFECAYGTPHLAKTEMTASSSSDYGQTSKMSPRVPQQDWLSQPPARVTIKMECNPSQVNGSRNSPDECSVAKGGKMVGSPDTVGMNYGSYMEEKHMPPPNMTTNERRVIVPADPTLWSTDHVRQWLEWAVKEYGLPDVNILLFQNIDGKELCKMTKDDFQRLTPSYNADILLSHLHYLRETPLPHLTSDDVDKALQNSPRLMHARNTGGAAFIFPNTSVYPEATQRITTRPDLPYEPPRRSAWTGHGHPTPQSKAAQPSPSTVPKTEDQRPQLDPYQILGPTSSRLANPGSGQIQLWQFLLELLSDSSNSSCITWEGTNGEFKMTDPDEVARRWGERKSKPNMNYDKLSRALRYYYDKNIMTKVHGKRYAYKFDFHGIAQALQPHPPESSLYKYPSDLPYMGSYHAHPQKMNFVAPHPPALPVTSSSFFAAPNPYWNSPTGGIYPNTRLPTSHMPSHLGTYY
The conditions noted are these: protein: recombinant; tags: N-terminal GST; dsDNA, one strand shown. In outline: as §1

The next experiment concerns the target ELF1 (Homo sapiens, UniProt P32519 1-619). The note with it: protein: recombinant; tags: N-terminal GST; dsDNA, one strand shown. In outline:
as §1

Another experiment deals with T5, EHF (Homo sapiens, UniProt Q9NZC4 1-300).
T5 sequence: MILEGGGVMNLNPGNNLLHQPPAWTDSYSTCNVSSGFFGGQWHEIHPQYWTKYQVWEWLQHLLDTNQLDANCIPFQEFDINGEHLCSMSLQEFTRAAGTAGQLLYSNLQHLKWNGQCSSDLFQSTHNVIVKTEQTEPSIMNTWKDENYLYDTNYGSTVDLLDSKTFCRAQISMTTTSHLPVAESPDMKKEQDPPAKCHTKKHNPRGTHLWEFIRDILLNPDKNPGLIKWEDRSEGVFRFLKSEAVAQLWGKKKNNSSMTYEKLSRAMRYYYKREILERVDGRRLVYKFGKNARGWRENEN
The note with it: protein: recombinant; tags: N-terminal GST; dsDNA, one strand shown. In outline: as §1

A further experiment deals with SPI1 (Homo sapiens, UniProt P17947 1-270). The note with it: protein: recombinant; tags: N-terminal GST; dsDNA, one strand shown. In outline: as §1
A further experiment deals with SPIB (Homo sapiens, UniProt Q01892 1-262). The note with it: protein: recombinant; tags: N-terminal GST; dsDNA, one strand shown. In outline: as §1
Sequence of SPIB (Q01892 whole entry): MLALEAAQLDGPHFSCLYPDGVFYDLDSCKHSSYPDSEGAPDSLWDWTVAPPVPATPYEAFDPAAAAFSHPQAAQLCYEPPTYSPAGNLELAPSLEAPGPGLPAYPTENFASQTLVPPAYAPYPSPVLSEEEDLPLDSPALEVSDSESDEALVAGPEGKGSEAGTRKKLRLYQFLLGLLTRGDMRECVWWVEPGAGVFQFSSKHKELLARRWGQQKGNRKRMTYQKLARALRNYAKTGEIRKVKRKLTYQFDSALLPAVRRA
A further experiment has as its target T6, ELK3 (Homo sapiens, UniProt P41970 1-407).
T6 sequence: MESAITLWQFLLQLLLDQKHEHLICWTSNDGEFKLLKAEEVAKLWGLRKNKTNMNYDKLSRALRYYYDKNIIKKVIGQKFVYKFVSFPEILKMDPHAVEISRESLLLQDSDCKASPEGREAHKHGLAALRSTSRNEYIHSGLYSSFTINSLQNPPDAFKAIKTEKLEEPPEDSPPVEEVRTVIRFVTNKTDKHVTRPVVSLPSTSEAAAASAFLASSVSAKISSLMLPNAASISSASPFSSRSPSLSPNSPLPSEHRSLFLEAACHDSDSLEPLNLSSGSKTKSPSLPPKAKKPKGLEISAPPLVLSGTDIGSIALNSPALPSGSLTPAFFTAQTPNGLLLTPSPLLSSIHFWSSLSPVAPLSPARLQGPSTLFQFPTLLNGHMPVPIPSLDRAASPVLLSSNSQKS
The conditions noted are these: protein: recombinant; tags: N-terminal GST; dsDNA, one strand shown. In outline:
as §1

The next experiment addresses T7, FEV (Homo sapiens, UniProt Q99581 1-238).
T7 sequence: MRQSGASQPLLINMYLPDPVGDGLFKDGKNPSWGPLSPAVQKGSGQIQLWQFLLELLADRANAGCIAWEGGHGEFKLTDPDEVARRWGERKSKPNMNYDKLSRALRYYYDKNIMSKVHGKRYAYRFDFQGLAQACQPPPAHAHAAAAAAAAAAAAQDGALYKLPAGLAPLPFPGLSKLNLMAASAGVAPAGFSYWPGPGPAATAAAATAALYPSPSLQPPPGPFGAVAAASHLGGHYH
The note with it: protein: recombinant; tags: N-terminal GST; dsDNA, one strand shown. In outline: as §1

Another experiment deals with ETV5 (Homo sapiens, UniProt P41161 1-510). The note with it: protein: recombinant; tags: N-terminal GST; dsDNA, one strand shown. In outline:
as §1

For the next experiment, the target named is HSF1 (Homo sapiens, UniProt Q00613 1-529). The conditions noted are these: protein: recombinant; tags: N-terminal GST; chain copies: 3; dsDNA, one strand shown. In outline:
as §1

For another experiment, the target named is T8, SPIC (Homo sapiens, UniProt Q8N5J4 1-248).
T8 sequence: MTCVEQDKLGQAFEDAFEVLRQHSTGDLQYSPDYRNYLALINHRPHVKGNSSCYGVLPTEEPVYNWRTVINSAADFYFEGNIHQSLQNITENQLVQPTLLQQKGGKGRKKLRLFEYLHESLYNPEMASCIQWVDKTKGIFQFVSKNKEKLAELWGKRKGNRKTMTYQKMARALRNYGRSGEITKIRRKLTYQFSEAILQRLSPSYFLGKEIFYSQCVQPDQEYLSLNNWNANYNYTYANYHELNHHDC
The conditions noted are these: protein: recombinant; tags: N-terminal GST; dsDNA, one strand shown. In outline:
as §1

A further experiment concerns the target ELF4 (Homo sapiens, UniProt Q99607 1-663). The conditions noted are these: protein: recombinant; tags: N-terminal GST; dsDNA, one strand shown. In outline: as §1
Another experiment addresses T9, ELK4 (Homo sapiens, UniProt P28324-2 1-405).
T9 sequence: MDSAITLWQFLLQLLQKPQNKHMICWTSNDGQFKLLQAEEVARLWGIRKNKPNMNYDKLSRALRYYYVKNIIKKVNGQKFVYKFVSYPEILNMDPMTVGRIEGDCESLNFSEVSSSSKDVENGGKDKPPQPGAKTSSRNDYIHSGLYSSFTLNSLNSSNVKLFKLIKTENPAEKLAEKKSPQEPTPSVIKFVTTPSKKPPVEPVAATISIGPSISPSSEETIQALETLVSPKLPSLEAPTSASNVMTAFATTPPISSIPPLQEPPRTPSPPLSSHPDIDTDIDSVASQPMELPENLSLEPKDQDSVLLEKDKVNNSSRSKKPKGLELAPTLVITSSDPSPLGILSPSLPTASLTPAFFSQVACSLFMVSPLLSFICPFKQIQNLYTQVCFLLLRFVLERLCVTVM
The conditions noted are these: protein: recombinant; tags: N-terminal GST; dsDNA, one strand shown. In outline:
as §1

The target in the next experiment is T10, ETV2 (Homo sapiens, UniProt O00321 1-342).
T10 sequence: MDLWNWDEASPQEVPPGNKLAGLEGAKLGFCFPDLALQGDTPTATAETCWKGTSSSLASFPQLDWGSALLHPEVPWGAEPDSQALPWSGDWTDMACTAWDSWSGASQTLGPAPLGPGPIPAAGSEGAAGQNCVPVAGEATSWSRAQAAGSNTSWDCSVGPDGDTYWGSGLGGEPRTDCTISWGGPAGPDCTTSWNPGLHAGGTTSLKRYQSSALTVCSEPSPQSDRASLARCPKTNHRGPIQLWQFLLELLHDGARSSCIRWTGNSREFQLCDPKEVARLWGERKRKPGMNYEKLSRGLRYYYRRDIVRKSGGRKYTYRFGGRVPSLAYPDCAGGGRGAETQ
The conditions noted are these: protein: recombinant; tags: N-terminal GST; dsDNA, one strand shown. In outline: as §1

A further experiment has as its target T11, ELF3 (Homo sapiens, UniProt P78545 1-371).
T11 sequence: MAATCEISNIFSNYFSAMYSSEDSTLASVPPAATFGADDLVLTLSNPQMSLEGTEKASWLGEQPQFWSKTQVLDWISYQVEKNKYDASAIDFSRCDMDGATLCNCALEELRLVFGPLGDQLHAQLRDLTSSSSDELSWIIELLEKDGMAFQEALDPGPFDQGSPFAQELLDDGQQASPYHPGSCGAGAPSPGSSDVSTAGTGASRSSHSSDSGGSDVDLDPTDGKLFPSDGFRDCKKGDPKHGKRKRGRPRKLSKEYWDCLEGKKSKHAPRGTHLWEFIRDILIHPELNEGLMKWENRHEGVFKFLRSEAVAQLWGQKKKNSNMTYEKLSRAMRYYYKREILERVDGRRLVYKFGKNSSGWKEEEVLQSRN
The note with it: protein: recombinant; tags: N-terminal GST; dsDNA, one strand shown. In outline: as §1

Another experiment deals with CRX (Homo sapiens, UniProt O43186 1-299). The conditions noted are these: protein: recombinant; tags: N-terminal GST; dsDNA, one strand shown. In outline: as §1
Sequence of CRX (O43186 whole entry): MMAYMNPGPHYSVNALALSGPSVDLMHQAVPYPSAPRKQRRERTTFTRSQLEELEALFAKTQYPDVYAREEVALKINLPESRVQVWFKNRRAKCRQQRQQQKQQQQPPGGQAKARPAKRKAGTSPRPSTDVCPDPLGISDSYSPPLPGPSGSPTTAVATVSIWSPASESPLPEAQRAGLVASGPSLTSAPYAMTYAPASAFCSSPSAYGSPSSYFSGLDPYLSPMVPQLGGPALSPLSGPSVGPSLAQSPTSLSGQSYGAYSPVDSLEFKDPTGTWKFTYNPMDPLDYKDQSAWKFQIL
The target in another experiment is ETV1 (Homo sapiens, UniProt P50549 1-477). The conditions noted are these: protein: recombinant; tags: N-terminal GST; dsDNA, one strand shown. In outline: as §1
Sequence of ETV1 (P50549 whole entry): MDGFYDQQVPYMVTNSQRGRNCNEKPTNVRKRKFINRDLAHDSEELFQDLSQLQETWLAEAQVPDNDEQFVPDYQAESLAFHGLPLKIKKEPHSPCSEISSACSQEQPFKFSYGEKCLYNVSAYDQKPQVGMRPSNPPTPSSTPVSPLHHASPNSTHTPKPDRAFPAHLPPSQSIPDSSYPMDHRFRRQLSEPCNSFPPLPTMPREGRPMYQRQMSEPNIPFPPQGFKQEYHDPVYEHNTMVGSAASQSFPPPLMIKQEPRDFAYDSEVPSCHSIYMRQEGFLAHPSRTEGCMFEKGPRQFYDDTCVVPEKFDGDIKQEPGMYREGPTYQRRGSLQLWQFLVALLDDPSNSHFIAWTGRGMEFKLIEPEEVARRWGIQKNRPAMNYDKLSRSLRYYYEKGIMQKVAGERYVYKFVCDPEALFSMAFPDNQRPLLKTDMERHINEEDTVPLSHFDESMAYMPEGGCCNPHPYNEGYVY

Sequence of ETV5 (P41161 whole entry): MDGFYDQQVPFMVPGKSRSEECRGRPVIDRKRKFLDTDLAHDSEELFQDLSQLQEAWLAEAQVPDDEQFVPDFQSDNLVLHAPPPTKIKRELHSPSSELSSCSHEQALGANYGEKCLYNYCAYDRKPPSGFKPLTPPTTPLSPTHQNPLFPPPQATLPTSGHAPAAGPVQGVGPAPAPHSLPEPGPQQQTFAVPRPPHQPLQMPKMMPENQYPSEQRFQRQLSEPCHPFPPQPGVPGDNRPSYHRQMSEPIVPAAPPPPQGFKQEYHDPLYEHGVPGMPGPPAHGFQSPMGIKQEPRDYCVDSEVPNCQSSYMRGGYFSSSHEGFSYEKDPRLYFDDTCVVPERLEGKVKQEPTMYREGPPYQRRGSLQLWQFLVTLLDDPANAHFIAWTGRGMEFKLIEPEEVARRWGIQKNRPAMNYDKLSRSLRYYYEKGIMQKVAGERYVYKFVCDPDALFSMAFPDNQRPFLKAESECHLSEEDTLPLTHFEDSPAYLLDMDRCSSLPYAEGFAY
Sequence of ELF1 (P32519 whole entry): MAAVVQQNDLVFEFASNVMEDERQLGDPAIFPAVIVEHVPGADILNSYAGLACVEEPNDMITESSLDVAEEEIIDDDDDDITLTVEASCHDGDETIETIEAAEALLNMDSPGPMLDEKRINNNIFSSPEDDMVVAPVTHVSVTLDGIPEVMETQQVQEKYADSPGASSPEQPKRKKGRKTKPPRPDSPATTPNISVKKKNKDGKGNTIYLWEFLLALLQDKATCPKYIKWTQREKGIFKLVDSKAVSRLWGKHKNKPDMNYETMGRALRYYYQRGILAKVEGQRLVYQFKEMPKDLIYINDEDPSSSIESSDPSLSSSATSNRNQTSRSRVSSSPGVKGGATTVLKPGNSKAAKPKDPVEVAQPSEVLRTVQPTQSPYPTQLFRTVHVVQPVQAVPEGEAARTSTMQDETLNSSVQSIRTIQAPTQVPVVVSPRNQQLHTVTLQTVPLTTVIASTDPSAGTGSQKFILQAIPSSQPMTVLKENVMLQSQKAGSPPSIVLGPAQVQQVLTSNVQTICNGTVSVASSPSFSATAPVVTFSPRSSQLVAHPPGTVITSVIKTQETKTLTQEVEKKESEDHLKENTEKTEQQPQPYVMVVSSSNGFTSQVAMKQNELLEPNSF
Sequence of ELF4 (Q99607 whole entry): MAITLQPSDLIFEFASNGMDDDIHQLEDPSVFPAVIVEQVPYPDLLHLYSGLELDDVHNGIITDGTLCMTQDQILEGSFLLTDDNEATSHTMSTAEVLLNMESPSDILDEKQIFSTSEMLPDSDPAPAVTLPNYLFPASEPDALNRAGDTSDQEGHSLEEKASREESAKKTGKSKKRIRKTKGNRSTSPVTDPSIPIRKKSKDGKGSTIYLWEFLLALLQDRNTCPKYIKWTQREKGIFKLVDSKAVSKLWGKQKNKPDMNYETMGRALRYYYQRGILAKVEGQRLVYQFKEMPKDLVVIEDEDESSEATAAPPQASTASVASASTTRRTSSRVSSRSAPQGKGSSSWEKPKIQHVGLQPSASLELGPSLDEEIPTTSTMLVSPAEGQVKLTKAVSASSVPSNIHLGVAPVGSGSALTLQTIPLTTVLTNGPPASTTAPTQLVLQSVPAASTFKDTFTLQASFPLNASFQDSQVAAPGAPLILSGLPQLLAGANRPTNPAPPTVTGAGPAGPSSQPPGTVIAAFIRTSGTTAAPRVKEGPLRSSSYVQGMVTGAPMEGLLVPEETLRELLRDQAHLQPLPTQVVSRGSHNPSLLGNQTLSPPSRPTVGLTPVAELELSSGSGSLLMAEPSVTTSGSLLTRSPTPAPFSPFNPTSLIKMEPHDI
Sequence of HSF1 (Q00613 whole entry): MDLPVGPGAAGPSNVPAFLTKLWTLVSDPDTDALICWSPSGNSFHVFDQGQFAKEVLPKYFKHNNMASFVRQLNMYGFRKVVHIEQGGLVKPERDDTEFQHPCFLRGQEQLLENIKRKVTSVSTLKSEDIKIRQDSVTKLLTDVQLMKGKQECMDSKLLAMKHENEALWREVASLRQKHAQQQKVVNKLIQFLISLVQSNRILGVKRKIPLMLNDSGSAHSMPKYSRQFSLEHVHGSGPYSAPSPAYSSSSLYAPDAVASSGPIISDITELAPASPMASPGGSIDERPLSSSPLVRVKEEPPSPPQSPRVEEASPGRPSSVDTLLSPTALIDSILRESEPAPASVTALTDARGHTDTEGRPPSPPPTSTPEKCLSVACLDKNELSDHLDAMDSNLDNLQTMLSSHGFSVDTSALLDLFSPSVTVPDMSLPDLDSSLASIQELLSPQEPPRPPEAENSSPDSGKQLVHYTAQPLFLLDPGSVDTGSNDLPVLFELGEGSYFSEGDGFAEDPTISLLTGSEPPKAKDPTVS

As to ATCTTT, the binding signal in the experiment with FLI1 was 1.26 fold enrichment (6-mer frequency, TF over GST control); with ELK1 it was 1.24 fold enrichment (6-mer frequency, TF over GST control); with GABPA, 1.22 fold enrichment (6-mer frequency, TF over GST control); with ERG, 1.21 fold enrichment (6-mer frequency, TF over GST control); with ELF1, 1.19 fold enrichment (6-mer frequency, TF over GST control); with EHF it was 1.27 fold enrichment (6-mer frequency, TF over GST control). The binding signal in the experiment with SPI1 was 1.21 fold enrichment (6-mer frequency, TF over GST control); with SPIB, 1.23 fold enrichment (6-mer frequency, TF over GST control); with ELK3, 1.22 fold enrichment (6-mer frequency, TF over GST control); with FEV, 1.19 fold enrichment (6-mer frequency, TF over GST control); with ETV5, 1.16 fold enrichment (6-mer frequency, TF over GST control); with HSF1, 1.58 fold enrichment (6-mer frequency, TF over GST control). Further, the binding signal was 1.35 fold enrichment (6-mer frequency, TF over GST control) with SPIC; 1.22 fold enrichment (6-mer frequency, TF over GST control) with ELF4; 1.29 fold enrichment (6-mer frequency, TF over GST control) with ELK4; 1.15 fold enrichment (6-mer frequency, TF over GST control) with ETV2; 1.17 fold enrichment (6-mer frequency, TF over GST control) in the experiment with ELF3; 1.76 fold enrichment (6-mer frequency, TF over GST control) in the experiment with CRX. The binding signal in the experiment with ETV1 was 1.24 fold enrichment (6-mer frequency, TF over GST control).

The values are drawn from paper PMC7862700, “An all-to-all approach to the identification of sequence-specific readers for epigenetic DNA modifications on cytosine”.
